# In publication PMC5540273 (PLoS ONE, 2017):
# Experiments:
# Details in all cases: concentration: 1 μM, replicates: in singlicate; n = 1
# [1] = system: T1, PYK2
# T1 construct: gene PTK2B
# [2] = system: QSK
# [3] = system: RAF1
# [4] = system: RET
# [5] = system: RIOK1
# [6] = system: RIOK2
# [7] = system: RIOK3
# [8] = system: RIPK1
# [9] = system: RIPK2
# [10] = system: RIPK4
# 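Further: KINOMEscan kinase panel screen.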
SMILES,%Inh [1],%Inh [2],%Inh [3],%Inh [4],%Inh [5],%Inh [6],%Inh [7],%Inh [8],%Inh [9],%Inh [10]
Cc1cccc(-c2nc(-c3ccc(S(C)(=O)=O)cc3)sc2-c2ccncc2)c1,2%,8%,25%,14%,19%,27%,0%,0%,59%,0%
Cc1cccc(Cn2ccn3c(=O)cc(N4CCOCC4)nc23)c1 [GSK2297542],12%,11%,7%,13%,26%,29%,10%,26%,11%,7%
NS(=O)(=O)c1cccc(-c2ccc3ncc(N4CCOCC4)nc3c2)c1 [GSK1535721],10%,0%,5%,0%,22%,41%,0%,19%,13%,1%
CSc1ccc(-c2cc3ncnc(SCC(=O)O)c3s2)cc1,13%,0%,0%,8%,0%,0%,0%,0%,0%,0%
COC(=O)Nc1nc2cc(Oc3ccc(NC(=O)Nc4cc(F)ccc4F)cc3)ccc2[nH]1.Cl [GW701424],0%,0%,89%,95.1%,0%,0%,0%,0%,38%,8%
Cc1nnc(-c2ccc(C)c(-c3ccc(C(=O)Nc4ccc(NS(C)(=O)=O)cc4)cc3)c2)o1 [GW702865],0%,0%,2%,45%,22%,0%,27%,36%,14%,0%
COc1ccc(S(=O)(=O)NC2CCN(c3cc(C)nc(Nc4cccc(C#N)c4)n3)CC2)cc1.O=C(O)C(F)(F)F [GSK1653539],1%,6%,0%,0%,5%,0%,0%,5%,0%,0%
Cc1cccc(-c2nc(Nc3ccc4ncsc4c3)c3ccccc3n2)n1 [GW867588],0%,11%,0%,0%,20%,31%,0%,0%,5%,13%
O=C1Cc2cc(Nc3nc(NCc4cccc(S(=O)(=O)C(F)(F)F)c4)ncc3C(F)(F)F)ccc2N1,6%,0%,0%,5%,0%,35%,0%,2%,0%,0%
Cc1nnc(-c2ccc3occ(-c4ccc(C(C)O)cc4)c3c2)o1 (stereo not shown),2%,5%,100%,11%,0%,36%,0%,1%,20%,0%
COc1ccc(Nc2nccc(N3CCC(NC(=O)Nc4cccc(C(C)=O)c4)C3)n2)cc1 (stereo not shown) [GSK1379731],0%,0%,0%,0%,42%,0%,24%,0%,39%,0%
NS(=O)(=O)c1cccc(-c2ccc3nccc(-c4cccc(S(N)(=O)=O)c4)c3c2)c1 [GW867253],12%,13%,0%,0%,0%,0%,0%,0%,3%,0%
O=C(Nc1n[nH]c2cc(-c3cccc(F)c3)ccc12)C1CC1 [SB-735464],0%,28%,15%,0%,66%,40%,0%,38%,0%,18%
O=C(NCCNc1ccnc(Nc2ccc(F)cc2)n1)c1cc2ccccc2s1 [GSK1379874],29%,0%,10%,0%,23%,0%,24%,0%,0%,18%
CCc1nc(-c2cccc(C)c2)c(-c2ccnc(NCc3ccccc3)c2)s1,9%,0%,24%,4%,10%,0%,22%,0%,26%,0%
Cl.Nc1ncnc2occ(-c3ccc(NC(=O)Nc4cc(C(F)(F)F)ccc4F)cc3)c12 [SB-707548],19%,0%,78%,100%,0%,0%,22%,96%,42%,2%
